The campaign covered roughly 400,000 compounds. About 2,100 (0.53%) were called active. Inconclusive results (about 14%) are left out. No rule for the calls is given here. Shown is part of a subset that was picked to be rich in actives.
Biological target: Ataxin-2 (Homo sapiens) (UniProt Q99700)
Test: qHTS for Inhibitors of ATXN expression.
Assay type: functional

Ataxin-2 (Homo sapiens), sequence (Q99700 whole entry): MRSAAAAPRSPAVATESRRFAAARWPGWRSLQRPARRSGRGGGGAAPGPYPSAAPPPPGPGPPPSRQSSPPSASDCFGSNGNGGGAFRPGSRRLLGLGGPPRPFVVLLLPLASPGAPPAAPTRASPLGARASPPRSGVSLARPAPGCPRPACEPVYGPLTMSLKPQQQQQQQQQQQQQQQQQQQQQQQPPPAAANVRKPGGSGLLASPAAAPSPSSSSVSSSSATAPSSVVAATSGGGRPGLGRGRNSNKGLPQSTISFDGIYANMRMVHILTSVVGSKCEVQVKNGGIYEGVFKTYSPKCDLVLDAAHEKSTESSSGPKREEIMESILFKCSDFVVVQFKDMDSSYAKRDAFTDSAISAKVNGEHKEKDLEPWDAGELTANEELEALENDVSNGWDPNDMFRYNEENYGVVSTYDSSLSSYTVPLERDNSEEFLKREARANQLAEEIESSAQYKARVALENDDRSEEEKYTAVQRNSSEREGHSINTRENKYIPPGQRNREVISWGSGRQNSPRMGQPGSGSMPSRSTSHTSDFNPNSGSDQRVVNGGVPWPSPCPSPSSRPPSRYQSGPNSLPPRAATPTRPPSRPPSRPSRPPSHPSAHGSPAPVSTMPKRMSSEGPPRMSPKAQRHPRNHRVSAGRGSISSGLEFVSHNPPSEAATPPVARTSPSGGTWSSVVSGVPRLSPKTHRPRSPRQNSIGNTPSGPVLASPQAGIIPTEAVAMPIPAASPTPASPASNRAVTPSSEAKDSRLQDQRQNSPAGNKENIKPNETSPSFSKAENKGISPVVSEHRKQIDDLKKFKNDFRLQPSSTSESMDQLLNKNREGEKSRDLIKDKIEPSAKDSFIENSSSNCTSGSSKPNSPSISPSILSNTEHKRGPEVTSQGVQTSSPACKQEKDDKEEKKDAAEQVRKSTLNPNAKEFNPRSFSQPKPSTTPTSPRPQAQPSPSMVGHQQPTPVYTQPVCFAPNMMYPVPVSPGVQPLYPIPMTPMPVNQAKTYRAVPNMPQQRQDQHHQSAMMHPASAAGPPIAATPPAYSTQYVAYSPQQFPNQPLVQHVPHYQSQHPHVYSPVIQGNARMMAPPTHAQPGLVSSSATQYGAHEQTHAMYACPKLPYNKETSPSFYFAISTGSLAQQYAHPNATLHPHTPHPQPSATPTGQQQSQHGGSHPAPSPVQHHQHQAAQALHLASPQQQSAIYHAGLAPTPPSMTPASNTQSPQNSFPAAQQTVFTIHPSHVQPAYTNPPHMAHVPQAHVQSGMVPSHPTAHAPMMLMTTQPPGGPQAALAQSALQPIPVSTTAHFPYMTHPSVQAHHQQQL

| Structure (SMILES) | Potency |
| --- | --- |
| Cc1sc2c(c1C)C(O)=C(/C=N/c1ccccn1)S(=O)(=O)N2C | inactive |
| Cc1cccc(N2C(=O)/C(=C\Nc3cc(O)ccc3C)c3ccccc3C2=O)n1 | inactive |
| CC1CCCN(C(=S)SCC(=O)c2cc(Br)cc(Br)c2O)C1 (configuration not stated) | inactive |
| COc1ccc(NC(=O)CSc2nnc3n2CCCCC3)cc1 | inactive |
| O=C1/C(=C/NCc2ccccn2)c2ccccc2C(=O)N1c1ccccc1 | inactive |
| NC(=O)CC(NC(=O)c1ccc(Br)cc1)c1ccc(NCc2ccc(F)cc2)c([N+](=O)[O-])c1 (configuration not stated) | 39.8 µM (active) |
| C=CCn1c(=N)c(C(=O)NCCCOC)cc2c(=O)n3cc(C)ccc3nc21 | inactive |
| CN(C)C(=O)CCc1ccc2c3c([nH]c2c1)[C@]1(CCC2CCCC2)[C@@H](C(=O)N2CCOCC2)C[C@H](CC(=O)NCc2cccc(C(F)(F)F)c2)C(=O)N1CC3 | 31.6 µM (active) |
| Cc1cc(NCCCN(C)C)n2c(nc3ccccc32)c1C#N | inactive |
| Clc1ccc(C2=CC(c3ccco3)n3ncnc3N2)cc1 (configuration not stated) | inactive |
| COc1ccc(N2CCN(C(=O)c3ccc(Cn4c(=S)[nH]c5ccc(N6CCOCC6)cc5c4=O)cc3)CC2)cc1 | inactive |
| COC(c1ccccc1)(c1ccccc1)C(Oc1nc(C)cc(C)n1)C(=O)O (configuration not stated) | inactive |
| CC1CCCCC1NC(=O)CN1C(=O)c2cccc(N)c2C1=O (configuration not stated) | inactive |
| O=C(N/N=C/c1cn(Cc2ccccc2)c2ccccc12)c1ccncc1 | inactive |
| COc1ccc(C2CC(c3ccccc3)=NN2c2ccc(S(N)(=O)=O)cc2)cc1 (configuration not stated) | inactive |
| COc1ccc(C2CC(c3ccccc3C(F)(F)F)=NN2c2ccc(S(N)(=O)=O)cc2)cc1 (configuration not stated) | inactive |
| CN(C(=O)CN1C(=O)c2cccc(N)c2C1=O)C1CCCCC1 | inactive |
| COc1ccc(C2c3c(ncn(CCCO)c3=N)Oc3ccc4ccccc4c32)cc1 (configuration not stated) | 25.1 µM (active) |
| NNC(=O)c1cccc(Cn2cc(Br)c([N+](=O)[O-])n2)c1 | inactive |
| COc1ccc2ccc3cccc[n+]3c2c1 | inactive |
| CCN1/C(=C/c2ccc3cc(C)ccc3[n+]2C)Sc2ccc3sccc3c21 | 17.8 µM (active) |
| COc1ccc(NC(=O)c2c(NCc3sccc3C)sc3c2CCCCC3)c(OC)c1 | 39.8 µM (active) |
| Cc1cnc2c(c1)C(=O)c1ccccc1-2 | inactive |
| COc1cc(C(Nc2ccccn2)c2ccc3ccc(C)nc3c2O)cc(OC)c1O (configuration not stated) | 39.8 µM (active) |
| CC(=O)/N=c1\c(C#N)cc2c(=O)n3ccccc3nc2n1Cc1ccccc1 | inactive |
| Cc1nn(CC(=O)N2CCN(c3ccc(Cl)cc3)CC2)c(=O)c2cccn12 | inactive |

| Structure (SMILES) | Potency |
| --- | --- |
| CCCSc1nsc(NC(=O)Nc2ccc(F)cc2F)n1 | 31.6 µM (active) |
| CCOc1cccc2sc(N(CCCN(C)C)C(=O)c3ccc(S(=O)(=O)N(C)Cc4ccccc4)cc3)nc12 | 39.8 µM (active) |
| O=S(=O)(Nc1ccccc1N1CCOCC1)c1ccccc1C(F)(F)F | inactive |
| O=C(NN/C=C1\C(=O)N(Cc2ccccc2)C(=O)c2ccccc21)c1cccnc1 | inactive |
| COc1ccccc1C1CN(c2ccccc2)N=C1c1cccs1 (configuration not stated) | inactive |
| CCOc1cc(CNCCc2ccc(S(N)(=O)=O)cc2)cc(Cl)c1OCc1ccccc1 | 25.1 µM (active) |
| O=S(=O)(NCC1CCN(Cc2ccccc2)CC1)c1ccccc1C(F)(F)F | inactive |
| Cc1ccccc1CNC(=O)c1ccccc1NS(C)(=O)=O | inactive |
| Cc1cc(Sc2nc(NC(C)(C)C)nc(N3CCOCC3)n2)nc(Cl)n1 | inactive |
| CCOC(=O)c1sc(NC(=O)CCN2CCN(C)CC2)c(C(=O)OCC)c1C | inactive |
| Cc1ccc(-c2csc(N3CCN(CCCn4c(-c5ccncc5)nc5ccccc54)CC3)n2)cc1 | 35.5 µM (active) |
| Cc1ccc(C)c(N(C(=O)c2snc(C(N)=O)c2N)C(C(=O)NCC2CCCO2)c2ccc(C)o2)c1 (configuration not stated) | inactive |
| CC1=C(C(=O)N(C(C)C)C(C)C)CC(CC(=O)NCCCCc2ccccc2)C(=O)N1CCC1=CCCCC1 (configuration not stated) | 39.8 µM (active) |
| C=CCC[C@H](Cc1ccc(F)cc1)C(=O)OC[C@H](Cc1c[nH]c2ccccc12)NC(=O)[C@@H](CC=C)CC(=O)NCCO | 28.2 µM (active) |
| CCN1CCN(c2cc(C)c3cc(NC(=O)c4cc(Br)ccc4Cl)ccc3n2)CC1 | 31.6 µM (active) |
| O=C(CCCNC1=NS(=O)(=O)c2ccccc21)Nc1ccc(Cl)cc1 | inactive |
| COc1ccc(Cl)cc1NC(=O)Cn1c(=O)n(CCCC(=O)NCCc2ccc(OC)c(OC)c2)c(=O)c2ccccc21 | 39.8 µM (active) |
| COc1ccc(CNC(=O)CN2C(=O)NC(C)(c3ccc(C(C)(C)C)cc3)C2=O)cc1 (configuration not stated) | inactive |
| O=C(Nc1cccc(-c2cn3c(n2)SCC3)c1)c1ccc2c(c1)OCO2 | inactive |
| COc1ccc(-c2c(NC(=O)c3ccco3)n(-c3ccc(C)cc3)nc(C)c2=O)cc1 | inactive |
| COc1cc(NC(=O)c2sc3ncn(CC(=O)N4CCC(C)CC4)c(=O)c3c2C)cc(OC)c1OC | inactive |
| CCCC(C)NC(=O)c1cc(S(=O)(=O)N2CCCCCC2)ccc1OC (configuration not stated) | inactive |
| COc1cccc(C2CN(c3ccc(F)cc3F)N=C2c2cccs2)c1OC (configuration not stated) | inactive |
| COc1ccc(-c2cc(C(=O)NC3=NCCS3)c3ccccc3n2)cc1OC | inactive |
| COCCN(CCOC)C(=O)c1cc2c(=O)n3ccccc3nc2s1 | inactive |
| CCn1c2ccccc2c(=O)c2ccccc21 | inactive |

| Structure (SMILES) | Potency |
| --- | --- |
| CCCN(CCC)CCCNC(=O)c1cc2c(=O)n(CC)c3ccccc3c2s1 | inactive |
| CCN(C(=O)c1cc2c(=O)n3ccccc3nc2s1)C1CCCCC1 | inactive |
| O=C1OCCN1C(=O)[C@H]1[C@H](c2ccc(Cl)cc2)C(c2ccccc2)=NN1c1ccccc1 | inactive |
| CCc1cc2c(CN3CCN(C)CC3)cc(=O)oc2cc1O | inactive |
| COc1ccc(-c2ccc3c(N)c(C(=O)Nc4ccc(C)cc4C)sc3n2)cc1OC | inactive |
| CCCCOC(=O)c1ccc(NC(=O)C(=O)NCCN(CC)CC)cc1 | inactive |
| Cc1ccc(-c2cc(C(=O)N3CCN(c4ncccn4)CC3)c3cc(Br)ccc3n2)o1 | inactive |
| CC1CCN(S(=O)(=O)N2CCN(C(=O)c3ccc4c(c3)OCO4)CC2)CC1 | inactive |
| FC(F)(F)c1ccccc1C1=CC(c2ccccc2)n2ncnc2N1 (configuration not stated) | inactive |
| CC(C)(C)[S+]([O-])N1Cc2cc(C(=O)NCc3ccc(Oc4ccccc4)cc3)nc(-c3cccc(-c4cc5ccccc5o4)c3)c2[C@H]1CCO (some centres not stated) | 35.5 µM (active) |
| COc1ccc(CCNC2=CC(=O)N(c3ccc(F)cc3)C2=O)cc1 | inactive |
| SC1=NCN(Cc2ccco2)CN1 | inactive |
| COc1ccc(-c2sc3cc(OC)ccc3c2-c2ccc(OCCN3CCCCC3)cc2)cc1 | 25.1 µM (active) |
| CC(=O)N1CCN(c2ccc(NC(=O)c3cccc(F)c3)cc2)CC1 | inactive |
| CCN(C(=O)COC(=O)c1ccc(OC)c(S(=O)(=O)N(C)Cc2ccccc2)c1)C1CCS(=O)(=O)C1 (configuration not stated) | inactive |
| Cc1nc(-c2ccc(S(=O)(=O)Oc3ccc(Cl)cc3Cl)s2)cs1 | inactive |
| Cc1cccc(N2CC(C(=O)Nc3ccc(S(=O)(=O)Nc4nccs4)cc3)CC2=O)c1C (configuration not stated) | inactive |
| N#C/C(=N\Nc1ccc(Cl)c(Cl)c1)C(=O)C1CC1 | 25.1 µM (active) |
| CCC(/C=C1\Sc2ccc(OC)cc2N1CCO)=C\c1sc2ccc(OC)cc2[n+]1CCO | 17.8 µM (active) |
| O=C1OCCN1C(=O)[C@H]1[C@H](c2ccc(F)cc2)C(c2ccccc2)=NN1c1ccccc1 | inactive |
| O=C1OCCN1C(=O)[C@H]1[C@H](c2ccccc2)C(c2ccc(F)cc2)=NN1c1ccccc1 | inactive |
| Cc1ccc(OCCn2cnc(Cl)c2Cl)cc1 | inactive |
| N#Cc1cc2c(=O)n3ccccc3nc2n(Cc2cccnc2)c1=O | inactive |
| CCNc1nc(NCC)nc(N/N=C(\C)c2ccc(OC)cc2)n1 | inactive |
| O=C(Cc1ccccc1F)Nc1ccccc1-c1ccccc1 | inactive |
| C[C@@H]1CN([C@H](C)CO)C(=O)c2cccc(NC(=O)Nc3ccc(F)cc3)c2O[C@H]1CN(C)C(=O)Nc1ccc(C(F)(F)F)cc1 | 28.2 µM (active) |

| Structure (SMILES) | Potency |
| --- | --- |
| Nc1cc2c(cc1O)CCCC2 | inactive |
| Cc1cc(C)c2c(N)c3ccccc3nc2n1 | inactive |
| COc1ccc(C23CC4CC(CC(C4)C2)C3)cc1C(=O)NCCN(C)C | 22.4 µM (active) |
| CCC(C)[C@@H](NC(=O)OC(C)(C)C)c1nnc(S(=O)(=O)Cc2cccc(C)c2)o1 (some centres not stated) | 22.4 µM (active) |
| CCCC(=O)NC(c1ccc(OC)cc1)c1ccc2cccnc2c1O (configuration not stated) | inactive |
| Cc1ccc(OCCn2cnc3ccccc3c2=O)c([N+](=O)[O-])c1 | inactive |
| NC1=Nc2cccc3cccc1c23 | inactive |
| N#CC1=C(N)N2C(=C(C#N)C1c1ccc(Br)cc1)Nc1ccccc12 (configuration not stated) | inactive |
| CC(C)(C)NC(=O)C(c1ccc(-c2ccccc2)cc1)N(C[C@H]1CC[C@@H]([C@@H]2CC[C@H](CO)O2)O1)C(=O)c1ccc(-c2ccccc2)cc1 (some centres not stated) | 35.5 µM (active) |
| COc1ccc(-c2nc(CSCC(=O)N3CCN(c4cccc(C)c4)C(C)C3)c(C)o2)cc1OC (configuration not stated) | 18.9 µM (active) |
| CN(/N=C/c1cc(Br)cc(Br)c1O)c1cccc(C(F)(F)F)n1 | inactive |
| O[C@H]1CN(CC2CCCCC2)[C@@H](c2ccc(Cl)cc2)C[C@@H]1n1cc(C2CC2)nn1 | 20 µM (active) |
| CN1CCN(C2=CC3=CC(=C(C#N)C#N)CCC3CC2)CC1 (configuration not stated) | inactive |
| CCOC(=O)CSc1nnc2n(-c3ccccc3)c(=O)c3c4c(sc3n12)CC(C(C)(C)C)CC4 (configuration not stated) | 35.5 µM (active) |
| CCOc1ccccc1NC(=O)c1cc(SC)ccc1Cl | inactive |
| CN(C)CCCN1c2ccc3ccccc3c2Sc2cccc(Cl)c21 | 37.7 µM (active) |
| COC1(OC)C(/C=C/c2ccc(Cl)cc2)C(C#N)(C#N)C1(OC)OC (configuration not stated) | 31.6 µM (active) |
| S=C(NCCCN1CCOCC1)NC1CC1 | inactive |
| COc1cc(C(=S)N2CCOCC2)ccc1OC(=O)c1ccc(Br)cc1 | inactive |
| COc1ccccc1-c1ccc(/C=C2\C=CC(=O)O2)o1 | inactive |
| NS(=O)(=O)c1ccc(S(=O)(=O)c2ccccc2)nc1 | inactive |
| CCOc1ccc(CN2CCCC(N3CCN(c4ccc(OC)cc4)CC3)C2)cc1 (configuration not stated) | inactive |
| CN(C)c1ncc(C2=C(Cl)C(=O)C(N3CCCC3)=C(Cl)C2=O)s1 | 25.1 µM (active) |
| CC(=O)Nc1ccc(N/C=C(\C=O)c2nc3ccccc3o2)cc1 | inactive |

Source: ChEMBL document CHEMBL1201862, “PubChem BioAssay data set” (2004)
